For some of these results: Entries with a potency or affinity are not part of this list.
How the values were obtained:
Design in all cases: scale not given: direction of the effect not stated beside the values
[1] = target: Protein translocase subunit SecA (Escherichia coli (strain K12)) (UniProt P10408); assay: Assay to Identify E. coli SecA ATPase Inhibitors; type: functional; settings: 30 µM
[2] = target: T1, Ubiquitin-activating enzyme e1, putative (Leishmania donovani (strain BPK282A1)) (UniProt E9BSI1); assay: Leishmania donovani Ubiquitin Activating Enzyme (LdE1); type: functional; settings: 30 µM
T1 sequence (whole entry): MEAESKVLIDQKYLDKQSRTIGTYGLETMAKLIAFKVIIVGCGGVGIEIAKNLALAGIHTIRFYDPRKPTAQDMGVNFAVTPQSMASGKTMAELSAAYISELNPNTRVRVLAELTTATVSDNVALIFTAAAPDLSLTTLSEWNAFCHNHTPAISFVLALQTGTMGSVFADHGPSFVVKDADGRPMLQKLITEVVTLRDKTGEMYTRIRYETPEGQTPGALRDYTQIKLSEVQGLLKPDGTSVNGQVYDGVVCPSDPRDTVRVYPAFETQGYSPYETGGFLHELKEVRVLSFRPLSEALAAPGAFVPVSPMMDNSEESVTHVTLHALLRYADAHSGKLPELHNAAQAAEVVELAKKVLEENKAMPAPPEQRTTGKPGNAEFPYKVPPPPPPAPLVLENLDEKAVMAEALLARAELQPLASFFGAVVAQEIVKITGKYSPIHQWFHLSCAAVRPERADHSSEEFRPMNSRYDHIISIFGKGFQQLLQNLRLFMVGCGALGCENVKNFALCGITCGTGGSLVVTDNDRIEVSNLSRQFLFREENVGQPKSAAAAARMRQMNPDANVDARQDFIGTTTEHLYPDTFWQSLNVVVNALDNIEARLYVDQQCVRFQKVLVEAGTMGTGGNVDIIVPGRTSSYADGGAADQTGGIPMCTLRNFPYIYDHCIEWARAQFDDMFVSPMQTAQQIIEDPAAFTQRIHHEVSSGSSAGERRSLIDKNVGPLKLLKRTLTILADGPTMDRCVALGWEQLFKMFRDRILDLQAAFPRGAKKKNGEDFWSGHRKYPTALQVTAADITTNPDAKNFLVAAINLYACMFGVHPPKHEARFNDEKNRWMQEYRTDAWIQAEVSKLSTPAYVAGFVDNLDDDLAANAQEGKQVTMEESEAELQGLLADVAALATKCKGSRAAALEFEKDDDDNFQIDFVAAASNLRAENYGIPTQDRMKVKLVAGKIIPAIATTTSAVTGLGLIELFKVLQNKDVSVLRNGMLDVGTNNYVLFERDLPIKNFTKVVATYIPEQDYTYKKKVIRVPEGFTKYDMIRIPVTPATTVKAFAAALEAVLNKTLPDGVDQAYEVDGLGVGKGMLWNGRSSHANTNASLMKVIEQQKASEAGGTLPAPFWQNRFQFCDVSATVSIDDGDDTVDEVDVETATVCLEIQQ

[3] = target: AMP-activated protein kinase, AMPK (Homo sapiens) (UniProt P54646+O43741+P54619+Q9UGJ0+Q9Y478+Q13131+Q9UGI9); assay: AMP-dependent Kinase enzyme assay. An in vitro enzyme assay that detects ADP turnover that is directly proportional to AMPK activity. This uses naive AMPK that is activated during the assay with MK-8722; type: functional; settings: 30 µM
[4] = target: Sialic acid-binding Ig-like lectin 9 (Homo sapiens) (UniProt Q9Y336); assay: Hs-Siglec9 ALPHAscreen SOP 20170721; settings: 10 µM
Trypanosoma cruzi = assay: Trypanosoma cruzi phosphomannomutase and mannose-1-phosphate guanylyltransferase assay; type: functional; settings: 10 µM
[5] = target: T2, Arginase-2, mitochondrial (Homo sapiens) (UniProt P78540); assay: in vitro enzyme assay to detect the production of urea directly proportional to the activity of Arginase II; type: functional; settings: 33.3 µM; note: in the data most compounds retested in dose-response had high values
T2 sequence (whole entry): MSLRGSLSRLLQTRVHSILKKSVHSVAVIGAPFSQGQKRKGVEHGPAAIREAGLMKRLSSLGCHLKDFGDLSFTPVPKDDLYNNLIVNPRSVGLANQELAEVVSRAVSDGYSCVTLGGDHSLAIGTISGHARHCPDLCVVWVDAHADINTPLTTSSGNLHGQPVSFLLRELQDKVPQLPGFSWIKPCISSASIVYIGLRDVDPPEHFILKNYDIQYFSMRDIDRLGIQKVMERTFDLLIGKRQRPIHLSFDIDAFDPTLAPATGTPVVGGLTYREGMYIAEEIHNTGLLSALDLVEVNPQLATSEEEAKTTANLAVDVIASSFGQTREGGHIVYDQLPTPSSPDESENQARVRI

[6] = target: T3, Proteasome subunit beta (Trypanosoma cruzi) (UniProt O96673); assay: Trypanosoma cruzi proteasome chymotrypsin-like activity (TcProtChymo) assay.; note: in the data most compounds retested in dose-response had high values; type: functional; settings: 9.37 µM
T3 sequence (whole entry): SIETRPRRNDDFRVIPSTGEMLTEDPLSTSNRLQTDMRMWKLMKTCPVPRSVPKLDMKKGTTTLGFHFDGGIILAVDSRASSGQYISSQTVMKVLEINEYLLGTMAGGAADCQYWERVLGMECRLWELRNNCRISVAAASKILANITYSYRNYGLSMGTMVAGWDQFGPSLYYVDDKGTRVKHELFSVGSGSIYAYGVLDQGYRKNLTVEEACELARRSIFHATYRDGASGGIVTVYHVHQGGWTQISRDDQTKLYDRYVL

Homo sapiens = species: Homo sapiens; assay: To identify inhibition of the IFN signalling (Jak-Stat) pathway via expression of an eGFP reporter gene under the control of an IFN-stimulated response element (ISRE) containing MxA promoter.; type: functional; settings: 30 µM
[7] = target: T4, Tyrosyl-tRNA synthetase, putative (Trypanosoma cruzi (strain CL Brener)) (UniProt Q4DSP6); assay: Trypanosoma cruzi tyrosyl tRNA synthetase (TcYRS) _High Tyrosine SOP; type: functional; settings: 30 µM; note: in the data most compounds retested in dose-response had high values
T4 sequence (whole entry): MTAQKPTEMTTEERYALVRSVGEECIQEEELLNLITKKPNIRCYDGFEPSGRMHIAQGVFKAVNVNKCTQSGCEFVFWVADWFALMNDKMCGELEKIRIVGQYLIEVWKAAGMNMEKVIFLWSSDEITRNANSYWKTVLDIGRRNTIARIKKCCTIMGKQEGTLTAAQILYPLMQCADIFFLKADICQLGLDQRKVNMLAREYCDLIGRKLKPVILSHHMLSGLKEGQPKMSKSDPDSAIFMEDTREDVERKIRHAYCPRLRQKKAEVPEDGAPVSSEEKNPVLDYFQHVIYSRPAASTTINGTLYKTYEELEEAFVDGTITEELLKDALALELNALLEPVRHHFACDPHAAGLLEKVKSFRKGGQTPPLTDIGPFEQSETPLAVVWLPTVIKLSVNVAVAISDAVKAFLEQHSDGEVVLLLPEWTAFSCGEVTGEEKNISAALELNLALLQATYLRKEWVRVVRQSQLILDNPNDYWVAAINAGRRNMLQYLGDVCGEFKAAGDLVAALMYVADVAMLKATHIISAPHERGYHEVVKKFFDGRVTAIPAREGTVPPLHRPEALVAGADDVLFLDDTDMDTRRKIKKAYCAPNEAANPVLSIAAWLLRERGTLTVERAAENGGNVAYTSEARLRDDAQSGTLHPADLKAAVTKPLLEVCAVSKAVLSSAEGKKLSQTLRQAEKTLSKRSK

[8] = target: T4, Tyrosyl-tRNA synthetase, putative (Trypanosoma cruzi (strain CL Brener)); assay: Trypanosoma cruzi tyrosyl tRNA synthetase (TcYRS) SOP; type: functional; settings: 30 µM
[9] = target: Chromo domain-containing protein 1 (Saccharomyces cerevisiae (strain ATCC 204508 / S288c) (Baker's yeast)) (UniProt P32657); assay: ScCHD-1 Enzyme Inhibition Assay; type: functional; settings: 30 µM; note: in the data most compounds retested in dose-response had high values
Sequence of Chromo domain-containing protein 1 (Saccharomyces cerevisiae (strain ATCC 204508 / S288c) (Baker's yeast)) (P32657 whole entry, the tested form may be a part): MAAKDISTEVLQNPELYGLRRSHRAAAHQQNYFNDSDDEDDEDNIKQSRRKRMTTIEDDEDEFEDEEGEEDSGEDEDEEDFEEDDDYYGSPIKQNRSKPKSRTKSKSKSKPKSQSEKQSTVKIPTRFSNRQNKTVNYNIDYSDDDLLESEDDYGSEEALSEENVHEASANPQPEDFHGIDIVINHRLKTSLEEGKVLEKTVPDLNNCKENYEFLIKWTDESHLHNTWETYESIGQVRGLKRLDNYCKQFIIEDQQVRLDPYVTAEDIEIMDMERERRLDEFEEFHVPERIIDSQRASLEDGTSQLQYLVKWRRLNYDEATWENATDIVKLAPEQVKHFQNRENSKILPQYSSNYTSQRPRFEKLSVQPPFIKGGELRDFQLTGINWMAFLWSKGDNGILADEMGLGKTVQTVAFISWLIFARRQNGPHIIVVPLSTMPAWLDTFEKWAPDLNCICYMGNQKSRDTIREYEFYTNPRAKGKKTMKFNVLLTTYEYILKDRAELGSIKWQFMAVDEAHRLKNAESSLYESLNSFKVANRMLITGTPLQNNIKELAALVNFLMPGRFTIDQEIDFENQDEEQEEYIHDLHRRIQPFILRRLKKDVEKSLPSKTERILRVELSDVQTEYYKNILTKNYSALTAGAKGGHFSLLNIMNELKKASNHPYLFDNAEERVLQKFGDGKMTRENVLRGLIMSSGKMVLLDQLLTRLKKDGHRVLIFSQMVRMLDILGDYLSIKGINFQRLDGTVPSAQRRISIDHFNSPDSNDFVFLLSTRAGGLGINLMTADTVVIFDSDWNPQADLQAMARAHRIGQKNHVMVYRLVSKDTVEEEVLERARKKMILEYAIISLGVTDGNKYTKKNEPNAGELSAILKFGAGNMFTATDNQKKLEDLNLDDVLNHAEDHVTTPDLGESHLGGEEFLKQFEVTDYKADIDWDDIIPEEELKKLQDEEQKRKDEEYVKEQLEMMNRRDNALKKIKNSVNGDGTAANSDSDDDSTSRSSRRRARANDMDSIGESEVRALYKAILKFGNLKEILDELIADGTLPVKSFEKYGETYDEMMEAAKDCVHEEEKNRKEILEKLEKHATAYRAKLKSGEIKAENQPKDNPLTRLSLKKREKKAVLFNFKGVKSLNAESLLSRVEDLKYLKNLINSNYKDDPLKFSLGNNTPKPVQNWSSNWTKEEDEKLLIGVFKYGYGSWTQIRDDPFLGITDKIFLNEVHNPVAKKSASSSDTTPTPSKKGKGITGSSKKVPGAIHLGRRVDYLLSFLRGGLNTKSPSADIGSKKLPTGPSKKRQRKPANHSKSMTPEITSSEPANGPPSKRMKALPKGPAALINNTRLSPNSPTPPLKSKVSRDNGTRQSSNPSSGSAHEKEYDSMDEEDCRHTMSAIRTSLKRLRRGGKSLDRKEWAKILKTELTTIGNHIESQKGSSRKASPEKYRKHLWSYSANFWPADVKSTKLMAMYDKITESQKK

Sequence of Sialic acid-binding Ig-like lectin 9 (Homo sapiens) (Q9Y336 whole entry): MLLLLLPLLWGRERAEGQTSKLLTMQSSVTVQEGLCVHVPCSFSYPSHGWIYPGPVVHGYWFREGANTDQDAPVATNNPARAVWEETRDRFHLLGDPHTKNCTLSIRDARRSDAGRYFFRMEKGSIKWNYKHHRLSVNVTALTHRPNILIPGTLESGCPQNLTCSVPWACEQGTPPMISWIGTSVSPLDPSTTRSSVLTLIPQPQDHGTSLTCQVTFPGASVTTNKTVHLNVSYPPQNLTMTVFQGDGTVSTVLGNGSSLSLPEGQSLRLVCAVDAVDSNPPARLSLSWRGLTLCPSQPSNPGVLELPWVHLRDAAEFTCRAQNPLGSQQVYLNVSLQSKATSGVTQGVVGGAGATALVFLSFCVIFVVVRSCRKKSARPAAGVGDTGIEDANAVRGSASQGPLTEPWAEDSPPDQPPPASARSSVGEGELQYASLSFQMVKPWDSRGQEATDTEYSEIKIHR
Sequence of Protein translocase subunit SecA (Escherichia coli (strain K12)) (P10408 whole entry): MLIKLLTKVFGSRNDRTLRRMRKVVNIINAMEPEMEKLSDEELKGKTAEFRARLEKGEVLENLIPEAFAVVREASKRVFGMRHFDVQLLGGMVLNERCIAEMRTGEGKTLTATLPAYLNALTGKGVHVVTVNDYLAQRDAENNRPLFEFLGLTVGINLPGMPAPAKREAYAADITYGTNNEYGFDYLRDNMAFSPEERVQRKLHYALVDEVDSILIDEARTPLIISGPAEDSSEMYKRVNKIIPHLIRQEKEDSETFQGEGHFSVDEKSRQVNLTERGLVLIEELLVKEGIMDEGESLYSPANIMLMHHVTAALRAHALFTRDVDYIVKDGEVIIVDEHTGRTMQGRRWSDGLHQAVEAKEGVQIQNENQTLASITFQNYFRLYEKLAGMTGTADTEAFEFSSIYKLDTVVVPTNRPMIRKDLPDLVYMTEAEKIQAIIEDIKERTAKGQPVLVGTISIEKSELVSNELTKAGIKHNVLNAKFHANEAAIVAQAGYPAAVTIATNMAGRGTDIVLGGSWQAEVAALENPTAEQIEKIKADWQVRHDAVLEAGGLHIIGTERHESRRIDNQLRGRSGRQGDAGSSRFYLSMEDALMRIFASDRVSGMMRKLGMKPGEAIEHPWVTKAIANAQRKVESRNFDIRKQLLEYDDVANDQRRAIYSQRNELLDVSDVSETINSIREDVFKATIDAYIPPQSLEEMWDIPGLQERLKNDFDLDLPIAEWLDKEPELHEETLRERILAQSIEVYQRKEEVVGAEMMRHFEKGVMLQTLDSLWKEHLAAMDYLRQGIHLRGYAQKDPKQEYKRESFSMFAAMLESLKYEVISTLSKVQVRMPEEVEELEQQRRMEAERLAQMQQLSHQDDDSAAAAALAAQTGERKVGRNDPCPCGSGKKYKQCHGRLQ

| Structure (SMILES) | Percent Effect [1] [%] | Percent Effect [2] [%] | Percent Effect [3] [%] | Percent Effect [4] [%] | Percent Effect (Trypanosoma cruzi) [%] | Percent Effect [5] [%] | Percent Effect [6] [%] | Percent Effect (Homo sapiens) [%] | Percent Effect [7] [%] | Percent Effect [8] [%] | Percent Effect [9] [%] |
| --- | --- | --- | --- | --- | --- | --- | --- | --- | --- | --- | --- |
| CC(C)Cc1nc(OCC(=O)O)c(C#N)c2c1CCC2 | 1.44 | 9.33 | -5.52 | -3.77 | 1.57 | -2.29 | 9.24 | 3.54 | -1.06 | 2.56 | -8.05 |
| Cn1cc(CN2CCCn3cnc(CN4CCCC4=O)c3C2)cn1 | -2.78 | -2.67 | 4.3 | 32.8 | -1.74 | -23.5 | 3.76 | -13.1 | 1.04 | 2.5 | -4.19 |
| CC(C)(C)c1nnc(CN2CCN(S(C)(=O)=O)CC2)o1 | -2.63 | 13.5 | -2.69 | 19.5 | 3.48 | 1.43 | 12.1 | 5.81 | 2.65 | 12.2 | -3.73 |
| O=C(c1ccc(-n2ccnc2)nc1)N1CCCC(n2cccn2)C1 (stereo unspecified) | -0.548 | 7.89 | -2.37 | 3.05 | -2.63 | 7.28 | -0.501 | 15.7 | 5.39 | 9.76 | 0.587 |
| CCN1CCCC1CN(CCN(C)C)S(=O)(=O)c1ccc(C#N)cc1 (stereo unspecified) | -3.88 | 5.48 | -10.9 | 21.3 | 4.5 | 0.909 | 3.73 | 3.29 | 4.3 | 15 | -5.33 |
| CCOc1ccnc(N2CCN(C(=O)c3cn[nH]c3CC)CC2)n1 | -3.25 | 15.2 | -3.34 | 7.76 | 0.472 | -0.38 | -1.23 | 18.9 | 7.39 | 24.1 | -4.33 |
| O=C(Nc1cccc(CN2CCOC2=O)c1)N1CCOCC1 | -1.28 | 1.39 | -4.85 | -10.5 | -4.76 | 3.09 | 12.6 | 2.75 | 2.1 | 7.69 | -2.72 |
| O=C(O)c1ccc(F)c(S(=O)(=O)Nc2c(F)cccc2-n2cccn2)c1 | -6.05 | 2.67 | -4.66 | 12.6 | 2.04 | 3.12 | 8.02 | 2.56 | 4.92 | 8.64 | -3.46 |
| O=C(NCCO)C1(Cc2cc(-c3ccc(F)cc3F)no2)CCOCC1 | -2.99 | 12.2 | 14.6 | -1.56 | 0.988 | 1.16 | 15.8 | 23.3 | 0 | 6.49 | -16.7 |
| COCCC(=O)N1CC2(CCN(Cc3ccoc3)C2)C1 | -1.14 | 13.3 | 3.09 | -10.1 | -6.69 | 5.36 | 17.7 | 9.94 | 4.25 | 1.28 | -1.88 |
| Cc1cc(C)n(-c2ccc(CNCc3ccc(OC(C)C)cc3)cn2)n1 | -0.648 | 13.2 | -0.778 | -0.618 | 6.01 | -3.06 | 15.5 | 20.5 | 13.2 | 19.5 | -10.2 |

— ChEMBL document CHEMBL3988442, “University of Dundee, Small-Polar-MMV Screening Library” (2021)
